Screens as filed in PubChem BioAssay.
HT1080NT lethal = kills 2HG-producing HT-1080-NT fibrosarcoma cells | HT-1080-NT fibrosarcoma viability, CellTiter-Glo ATP luminescence, 48 h | Potency, µM (top dose mostly 46.1 µM), inactives show top-dose activity, negative = less viability, actives largely listed as cytotoxic | 360,000 tested, 1.6% active;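 also: NT is the 2HG producing partner of a matched IDH1 knockdown line; potency is read from the fitted curve at half-maximal effect; 0% = DMSO-treated cells and -100% = media-only wells without cells; nearly all actives have a fitted effect of over 55% in size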
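Viability of the 2HG-overproducing fibrosarcoma line after 48 hours of compound exposure at 37 degrees C was determined by luminescence with CellTiter-Glo, and concentration-effect curves were then fitted and categorized.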
DT40 TDP1 CPT = DT40-hTDP1 cell growth loss with CPT. chicken DT40 Tdp1-/-;hTDP1 cells + 20 nM CPT, ATP luminescence, 48 h. Potency, µM (titrated, usually from 46.2 µM), inactives show at the top dose activity change, negative = growth inhibition, most hits filed as inhibitors. 420,000 tested, 12% active. AID 686979; also: potency is read from the fitted curve at half-maximal effect; nearly all actives have a fitted effect of over 55% in size
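Chicken DT40 Tdp1-/- cells stably complemented with human TDP1 were seeded at 400 cells/well in medium containing 20 nM camptothecin, exposed to pin-transferred compounds, and grown at 37 °C for at least 48 hr. Viability was read as ATP luminescence.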
TDP1 cell noCPT = qHTS for Inhibitors of human tyrosyl-DNA phosphodiesterase 1 (TDP1): qHTS in cells in absence of CPT | DT40 Tdp1-/- hTDP1 cells, no CPT, ATP luminescence, 48 h | 420,000 tested, 15% active | Potency, µM (titrated, usually from 46.2 µM), for the others: at the top dose activity change, negative = growth inhibition, actives largely listed as inhibitors; also: potency is read from the fitted curve at half-maximal effect; nearly all actives have a fitted effect of over 55% in size
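Growth of hTDP1-complemented DT40 Tdp1-knockout cells is measured by ATP luminescence after at least 48 hr compound exposure at 37 °C, with DMSO substituting for the 20 nM CPT used in the parallel screen.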
HT1080 IDH1KD tx = HT-1080 IDH1 knockdown cell toxicity (counter line). HT-1080 IDH1 knockdown viability, ATP luminescence, 48 h. Potency, µM (highest dose often 46.1 µM), inactives show top-dose activity, negative = toxicity, hits mostly cytotoxic. 360,000 tested, 2% active;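 also: potency is read from the fitted curve at half-maximal effect; 0% = DMSO wells and -100% = cell-free medium wells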
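CellTiter-Glo luminescence after 48 h compound exposure at 37 degrees C of IDH1-knockdown HT-1080 cells in 5% FBS RPMI. %Activity scaled between DMSO wells and cell-free media wells, with curves fitted and assigned curve classes.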
IL1B secr inh = inflammasome signaling inhibition, IL-1 beta readout; THP-1 LPS/ATP IL-1B secretion, AlphaLISA, 16 h; hits give low values; activity change, % at 57.5 µM; 360,000 tested, 4.7% active; AID 743279; in the data active = activity change below about -50%; inconclusive = mostly about -30% to -49%
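THP-1 cells pretreated 1 hr with compounds (up to 57.5 uM final), then stimulated with LPS (250 ng/mL final) plus ATP (1.25 mM final); secreted IL-1B measured by AlphaLISA after 16 hr, decreased signal indicating inhibition.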
* marks the source's active call; other numbers are inactive results; ? = inconclusive; . = no result given; [ ] = another dose, or the depositor's remark. The list is not random: actives were taken first. Their share in the collection is about 19%. Unless noted, calls follow the shape of the dose curve; as a rule, active = well fitted curve in the direction sought with a large enough effect; inconclusive = small, poorly fitted or top-dose-only effect, or another doubt; inactive = no such curve, though single readings can be large; an effect the other way counts as inactive or inconclusive. Unless noted, % is scaled to controls: 0 for no effect and ±100 for the full control effect.

SMILES | HT1080NT lethal | DT40 TDP1 CPT | TDP1 cell noCPT | HT1080 IDH1KD tx | IL1B secr inh
O=C(NCCNC(=O)c1ccccn1)c1ccc(Cl)cc1 | -6% | -10% | -7% | 2% | 1
COc1ccc(CC(=O)Nc2cc(S(C)(=O)=O)ccc2Cl)cc1S(=O)(=O)N1CCOCC1 | 10% | -2% | 1% | 13% | 12
COc1cccc(-c2cncnc2NCCc2cnc[nH]2)c1 | . | 2.6µM* | ? | . | .
COc1cccc(-c2cnc3c(NC(C)=O)cc(-c4ccccc4OC)cn23)c1 | ? | 18µM* | 16µM* | ? | 0
Cc1ccc(CN2C(=O)c3ccccc3C2c2nnnn2-c2ccc3c(c2)OCCO3)cc1 (stereo not drawn) | -16% | ? | 16µM* | ? | 9
COc1cc(C(=O)OC(C)C(=O)NC(=O)NC2CCCCC2)ccc1OC(F)F (stereo not drawn) | 0% | 0% | -27% | -5% | 17
COc1ccccc1NC(=O)c1cc2n(n1)C(C(F)(F)F)CC(c1ccc3c(c1)OCO3)N2 (stereo not drawn) | -12% | 16µM* | 18µM* | -12% | ?
CN(C)C(=O)c1ccc(Nc2nnc(-c3ccc(O)cc3)c3ccccc23)cc1 | 14% | ? | ? | 2% | -55*
O=C(NCCS(=O)(=O)c1ccc(Br)cc1)c1ccc(Cl)cc1 | 1% | -15% | -2% | 0% | -7
C=CC[C@]12C[C@@H](OC)C(=O)C=C1O[C@@H](c1ccc(OC)c(OC)c1)[C@H]2C | 7% | 18µM* | ? | -1% | 3
COC(=O)[C@H](NC(=O)c1cc(-c2ccccc2)sc1N)C(C)C | 0% | ? | ? | -13% | ?
Cc1cccc(C)c1NC(=O)C1C(c2ccccc2)=Nc2ccccc2N1C(=O)c1cnccn1 (stereo not drawn) | -14% | -40% | ? | 17% | 33
O=C(NCC1CCN(Cc2cccc(Cl)c2)CC1)Nc1ccccc1Cl | -25% | -21% | ? | -14% | -83*
CN(Cc1ccccc1)C(=O)COC(=O)C1CCN(S(=O)(=O)c2ccc(Cl)c(C(F)(F)F)c2)CC1 | -8% | -29% | ? | 0% | 47
O=C(COC(=O)c1c2c(nc3ccccc13)/C(=C\c1cccs1)CCC2)Nc1ccccc1 | -12% | 21µM* | 9.2µM* | -28% | -55*
CCc1cccc2sc(N(CCCN3CCOCC3)C(=O)CS(=O)(=O)c3ccccc3)nc12 | -9% | ? | ? | -2% | -14
CCN(CC(=O)Nc1cccc(C(C)=O)c1)S(=O)(=O)c1ccc(OC)cc1 | 2% | 2% | ? | 0%[9.24 µM] | 4
COc1ccc(/C=C/C(=O)N2c3ccccc3Sc3ccc(C(F)(F)F)cc32)cc1 | -2% | ? | 18µM* | -11% | -3
CCN(CC)S(=O)(=O)c1ccc2c(c1)N(CC(=O)N1CCN(c3cccc(C)c3C)CC1)C(=O)CO2 | . | 18µM* | 15µM* | . | .
Cc1ccc(C(=O)COC(=O)c2cc(-c3ccc(Cl)cc3)nc3ccccc23)cc1 | . | 10µM* | 21µM* | . | .
O=C(/C(=N/O)n1cncn1)c1ccccc1Cl | 20% | 9% | 0% | 2% | 7
CCOc1ccc(N(C(C)C(=O)N2CCCC2)S(C)(=O)=O)cc1 (stereo not drawn) | 1% | ? | 15µM* | 3% | 4
C#CCN(C[C@H]1[C@H](OC(=O)NC2CCCC2)[C@H](OC(=O)NC2CCCC2)C[C@@H](C(=O)OC)[C@H]1C(=O)OC)S(=O)(=O)c1ccc(C)cc1 | -20% | 13µM* | 16µM* | -2% | -60*
COc1ccc(-c2nc(NC(=O)c3c(C)noc3C)sc2C)cc1 | -8% | 10µM* | 21µM* | -6% | 1
FC(F)(F)c1cccc(NC(=S)NCC2COc3ccccc3O2)c1 (stereo not drawn) | -1% | ? | ? | 0% | -20
